For seven compounds, outcome and Potency results are on record in PubChem BioAssay (NCATS).

Test [1] deals with HEK293T. The test can be described thus: qHTS assay to identify novel small-molecules to repurpose for Merkel cell carcinoma treatment (AID 1296009). Note: nearly all actives have a fitted effect of over 60% in size. The note with it: MCC and control cell lines, CellTiter-Glo viability, 72 h; at 44.8 µM (top of the series) unless noted. The gist of the method:
(§1)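 Luminescence from CellTiter-Glo, read 10 min after addition at room temperature, reported viability following a 72 hr, 37 degree celsius treatment with NPC or MIPE compounds in titration; values normalized to plate controls.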

Another test deals with MCC-13. The test is described as above. The note with it: MCC and control cell lines, CellTiter-Glo viability, 72 h; series mostly up to 46 µM. The essentials:
as §1

The next test has as its system MCC-26. The description is as above. The conditions noted are these: MCC and control cell lines, CellTiter-Glo viability, 72 h; series mostly up to 46 µM. The gist of the method: as §1
The subject of a further test is MKL-1. The test is described as above. The note with it: MCC and control cell lines, CellTiter-Glo viability, 72 h; series mostly up to 46 µM. The gist of the method:
as §1

The subject of another test is MKL-2. The description is as above. The conditions noted are these: MCC and control cell lines, CellTiter-Glo viability, 72 h; series mostly up to 46 µM. The essentials: as §1
In a further test the test system is NIH3T3. Described as above. The note with it: MCC and control cell lines, CellTiter-Glo viability, 72 h; at 44.8 µM (top of the series) unless noted. The essentials:
as §1

The test system of another test is UISO. The description is as above. The note with it: MCC and control cell lines, CellTiter-Glo viability, 72 h; series mostly up to 46 µM. The gist of the method: as §1
In another test the test system is WaGa. Described as above. The note with it: MCC and control cell lines, CellTiter-Glo viability, 72 h; series mostly up to 46 µM. The gist of the method: as §1
In the next test the test system is C33A. The test can be described thus: Primary qHTS to identify gynecologic anti-cancer compounds using libraries of approved drugs and bioactive compounds (AID 1345084). Note: nearly all actives have a fitted effect of over 55% in size. Note: potency is the fitted concentration of half-maximal effect. The note with it: Gynecologic cancer cell panel viability, ATPlite luminescence, 48 h; series mostly up to 57.5 µM. The gist of the method:
(§2)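 Cell viability after 48 h drug treatment, ATPlite luminescence readout; five doses.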

For another test, the system named is CAOV3. The description is as above. The conditions noted are these: Gynecologic cancer cell panel viability, ATPlite luminescence, 48 h; series mostly up to 57.5 µM. The essentials: as §2
The next test relates to CASKI. The test is described as above. The note with it: Gynecologic cancer cell panel viability, ATPlite luminescence, 48 h; series mostly up to 57.5 µM. The gist of the method: as §2
The test system of another test is Es-2. The test is described as above. The conditions noted are these: Gynecologic cancer cell panel viability, ATPlite luminescence, 48 h; series mostly up to 57.5 µM. The essentials:
as §2

In the next test the test system is HeLa. The description is as above. The conditions noted are these: Gynecologic cancer cell panel viability, ATPlite luminescence, 48 h; series mostly up to 57.5 µM. The essentials:
as §2

Test [2] relates to Hek293T. The test is described as above. The note with it: Gynecologic cancer cell panel viability, ATPlite luminescence, 48 h, control line for the selectivity index; series mostly up to 57.5 µM. The gist of the method:
as §2

For a further test, the system named is JEG-3. Described as above. The note with it: Gynecologic cancer cell panel viability, ATPlite luminescence, 48 h; series mostly up to 57.5 µM. The gist of the method: as §2
The subject of another test is OV90. Described as above. The conditions noted are these: Gynecologic cancer cell panel viability, ATPlite luminescence, 48 h; series mostly up to 57.5 µM. The gist of the method: as §2
For a further test, the system named is PA-1. The description is as above. The note with it: Gynecologic cancer cell panel viability, ATPlite luminescence, 48 h; series mostly up to 57.5 µM. The gist of the method: as §2
The subject of the next test is SKOV3. Described as above. The note with it: Gynecologic cancer cell panel viability, ATPlite luminescence, 48 h; series mostly up to 57.5 µM. The essentials:
as §2

The subject of a further test is Tov-21-G. The description is as above. The conditions noted are these: Gynecologic cancer cell panel viability, ATPlite luminescence, 48 h; series mostly up to 57.5 µM. The gist of the method: as §2
The test system of a further test is Tov112D. The test is described as above. The note with it: Gynecologic cancer cell panel viability, ATPlite luminescence, 48 h; series mostly up to 57.5 µM. The gist of the method:
as §2

Records with an inconclusive call do not appear. The source made the active and inactive calls. Calls come from the whole dose curve; as a rule, active = well fitted curve in the direction sought with a large enough effect; inconclusive = small, poorly fitted or top-dose-only effect, or another doubt; inactive = no such curve, though single readings can be large; an effect the other way counts as inactive or inconclusive.

In the case of `c1ccc2c(c1)CCc1ccccc1N2`, the outcome in the test with HEK293T [1] and in the test on NIH3T3 was inactive. In addition, the Potency entry in the test with MCC-13, in the test with MCC-26, in the test on MKL-1, in the test with MKL-2, in the test with UISO and in the test on WaGa was “inactive” in each case. The Potency entry with C33A, with CAOV3, with CASKI, with Es-2, in the test on HeLa and with Hek293T [2] was “inactive” each time. The Potency result in the test with JEG-3, with OV90, with PA-1, in the test with Tov-21-G and in the test with Tov112D was “inactive” throughout. Besides, the Potency in the test on SKOV3 is 22.4 µM (active).

With `NS(=O)(=O)c1ccc(N2CCCCS2(=O)=O)cc1`, the compound was called inactive in the test on HEK293T [1] and with NIH3T3. In addition, the Potency result in the test with MCC-13, in the test with MCC-26, with MKL-1, with MKL-2, in the test with UISO and in the test on WaGa was “inactive” throughout. Moreover, the Potency result in the test on C33A, in the test with CAOV3, in the test on CASKI, in the test on Es-2, in the test on HeLa and in the test on Hek293T [2] was “inactive” in each case. Also, the Potency entry with JEG-3, in the test with OV90, in the test with PA-1, in the test on SKOV3, with Tov-21-G and in the test on Tov112D was “inactive” throughout.

As to `COc1cc(OC)nc(O[C@H](C(=O)O)C(OC)(c2ccccc2)c2ccccc2)n1`, the compound was called inactive with HEK293T [1] and in the test on NIH3T3. The Potency entry in the test with MCC-13, with MCC-26, with MKL-1, with MKL-2, in the test with UISO and in the test with WaGa was “inactive” each time. The Potency result in the test with C33A, with CAOV3, in the test on CASKI, with Es-2, in the test with HeLa and in the test on Hek293T [2] was “inactive” throughout. The Potency result with JEG-3, in the test on OV90, in the test on PA-1, in the test on SKOV3, in the test with Tov-21-G and with Tov112D was “inactive” each time.

Take `O=C(C1CCCCC1)N1CC(=O)N2CCCc3ccccc3C2C1` (centres undefined): the call in the test with HEK293T [1] and in the test with NIH3T3 was inactive. Also, the Potency entry in the test on MCC-13, in the test on MCC-26, with MKL-1, with MKL-2, in the test on UISO and with WaGa was “inactive” throughout. The Potency entry in the test on C33A, with CAOV3, in the test on CASKI, with Es-2, in the test on HeLa and in the test with Hek293T [2] was “inactive” in each case. The Potency entry in the test with JEG-3, in the test on OV90, with PA-1, with SKOV3, with Tov-21-G and in the test on Tov112D was “inactive” each time.

As for `CO[C@@]1(NC(=O)CSC[C@@H](N)C(=O)O)C(=O)N2C(C(=O)O)=C(CSc3nnnn3C)CS[C@@H]21`, the outcome with HEK293T [1] was inactive. For the same compound, the Potency entry in the test with MCC-13, in the test on MCC-26, with MKL-1, in the test on MKL-2, with UISO and in the test with WaGa was “inactive” each time. The Potency result in the test on C33A, in the test on CAOV3, in the test on CASKI, in the test on Es-2, in the test with HeLa and with Hek293T [2] was “inactive” in each case. Further, the Potency result with JEG-3, in the test on OV90, in the test with PA-1, in the test with SKOV3, with Tov-21-G and with Tov112D was “inactive” each time.

For the compound `CN(C)CCN1CCN(c2cccc(Cl)c2)C1=O`, the call in the test with HEK293T [1] and in the test on NIH3T3 was inactive. Further, the Potency result in the test on MCC-13, in the test on MCC-26, with MKL-1, in the test on MKL-2, in the test on UISO and in the test on WaGa was “inactive” in each case. For the same compound, the Potency entry with C33A, with CAOV3, with CASKI, in the test with Es-2, with HeLa and in the test with Hek293T [2] was “inactive” each time. Moreover, the Potency entry with JEG-3, with OV90, in the test on PA-1, in the test on SKOV3, in the test with Tov-21-G and with Tov112D was “inactive” in each case.

Regarding `COc1ccc(CCC(C)=O)cc1`, the call in the test with HEK293T [1] and in the test on NIH3T3 was inactive. The Potency entry in the test on MCC-13, in the test with MCC-26, in the test on MKL-1, in the test with MKL-2, in the test with UISO and with WaGa was “inactive” in each case. The Potency entry in the test on C33A, with CAOV3, with CASKI, in the test with Es-2, in the test with HeLa and in the test on Hek293T [2] was “inactive” each time. For the same compound, the Potency result in the test on JEG-3, in the test with OV90, in the test on PA-1, in the test with SKOV3, with Tov-21-G and in the test on Tov112D was “inactive” each time.
